For eight molecules, growth results are on record in PubChem BioAssay (NCI).

What all share (assay): NCI-60 one-dose screen, 48 h (100 = growth as untreated, 0 = no growth, -100 = all killed)
Common to all, as to settings: 10 µM unless noted

Assay [1] deals with NCI-H23 lung.
The test system of assay [2] is NCI-H226 lung.
Assay [3] deals with NCI-H322M lung.
The subject of assay [4] is HOP-62 NSCLC.
Assay [5] deals with NCI-H460 lung.
Assay [6] concerns NCI-H522 lung.
Assay [7] has as its system A549/ATCC NSCLC.
Assay [8] has as its system 786-0 renal.
Assay [9] relates to COLO 205 colon.
In assay [10] the test system is DU-145 prostate.
Assay [11] relates to MDA-MB-231 breast.
The subject of assay [12] is RXF 393 renal.
Assay [13] concerns SF-268 CNS.
In assay [14] the test system is SF-295 CNS.
Assay [15] deals with SF-539 CNS.
In assay [16] the test system is UACC-257 melanoma.
Assay [17] deals with M14 melanoma.
Assay [18] concerns K-562 leukemia.
In assay [19] the test system is MALME-3M melanoma.

About 83,000 compounds went through this panel and 20% of them were active in at least one assay; those are over-represented in the sample as a whole.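 Method: cells in 96-well plates; compound added at one concentration; 48 h incubation; percent growth measured; values under 10 scored active.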 Unmarked numbers belong to inactive results. Active and inactive are the calls of the source.

With `COc1cc2nc(Cl)nc(Nc3cccc(C4=Nc5c(N)nc(N)nc5NC(c5ccc(F)cc5)C4)c3)c2cc1OC` (configuration not stated), the growth in [1] is 75.9%; in assay [2], 75.8%; in assay [3], 83.8%; in assay [4] it was 12.2%; in assay [5], 21.7%; in [6], 50%. The growth was 64.2% in assay [7]; 62.1% in assay [8]; 70.7% in assay [9]; 79.4% in assay [10]; 76.4% in assay [11]; 51.1% in assay [12]. The growth was 77.4% in assay [13]; 2.02% (active) in assay [14]; 88.6% in assay [15]; 92.1% in assay [16]; 86.8% in assay [17].

Regarding `CCO/C=N/C1=C(C#N)C(c2ccc(Cl)cc2)c2sc3c(CC)cccc3c2O1` (configuration not stated), the growth in assay [1] is 22%; in [2], 54.7%; in assay [3] it was 43.3%; in assay [4], 45.1%; in assay [5] it was 9.19% (active); in [7], 30%. The growth is 41.9% in assay [8]; 14% in assay [9]; 13.6% in assay [10]; 11.4% in assay [18]; 37.2% in assay [11]; -27.7% (active) in assay [12]. The growth in assay [13] was 58.3%; in assay [14], -12.1% (active); in [15], -3.86% (active); in assay [16], 70.3%; in assay [17] it was 8.6% (active).

For the molecule `Nc1nc(-c2cccc([N+](=O)[O-])c2)c(N=Nc2ccc(Br)cc2)s1`, the growth in assay [1] was -65% (active); in assay [2] it was -39.2% (active); in assay [3], -25.4% (active); in [4] it was -68.1% (active); in assay [5], -61% (active); in assay [6], -48.6% (active). Moreover, the growth in assay [8] is -96.4% (active); in [9], -2.36% (active); in assay [10] it was -41.2% (active); in assay [18], 16.6%; in assay [19], -62% (active); in assay [11], -46.6% (active). For the same molecule, the growth was -92.3% (active) in assay [12]; 26.2% in assay [13]; -65.4% (active) in assay [14]; -98% (active) in assay [15]; 0.3% (active) in [16]; -75.4% (active) in assay [17].

With `Cn1cc(-c2nc(N)nnc2-c2c[nH]c3ccc(Br)cc23)c2cc(Br)ccc21`, the growth in assay [1] is 48.7%; in assay [2], 79.9%; in assay [3], 68.4%; in assay [4], 59.6%; in [5], 17.3%; in assay [6], 11.6%. The growth in assay [8] was 51.1%; in assay [9], 36.3%; in assay [10], 64.8%; in [18], 12.2%; in assay [19], 43%; in assay [11] it was 62.5%. Besides, the growth in assay [12] was 39.8%; in [13] it was 61.3%; in assay [14] it was 11.7%; in assay [15] it was 43.8%; in assay [16], 82.9%; in assay [17] it was 20.7%.

On to `O=C1/C(=C/C=C/c2ccco2)SC(=S)N1C1CCCCC1`, for which the growth in assay [1] is 91.3%; in [2], 105%; in assay [3], 97.4%; in assay [4], 102%; in assay [5] it was 95.7%; in [7], 86.8%. Also, the growth in assay [8] is 106%; in assay [9], 72.9%; in [10], 95%; in assay [18], 83.5%; in assay [19] it was 83.6%; in [11], 74%. Further, the growth in [12] is 47.7%; in [13], 109%; in assay [14], 97.6%; in assay [15], 94.8%; in [16] it was 67.7%; in assay [17] it was 93.8%.

Consider `Cc1cc(-c2ccc(Cl)cc2)n(Cc2nnc(SCC(=O)Nc3ccc(S(N)(=O)=O)cc3)n2C2CCCCC2)n1`, for which the growth was 99.4% in assay [1]; 93.5% in assay [2]; 97.2% in [3]; 114% in assay [4]; 105% in assay [5]; 99.8% in assay [6]. Further, the growth in assay [8] was 108%; in [9], 116%; in assay [10], 117%; in [18] it was 104%; in assay [19], 87%; in assay [11], 106%. Moreover, the growth in assay [12] was 110%; in assay [13], 113%; in [14] it was 98%; in assay [15], 103%; in [16], 101%; in [17], 99.8%.

`CCOc1ccc(C(=O)Nc2ncc(Cc3ccc(F)cc3)s2)cc1`: the growth in assay [1] is 28.4%; in assay [2], 40.1%; in [3], 55.3%; in assay [4], 33.7%; in assay [5] it was 7.15% (active); in assay [6], 10.8%. Besides, the growth in [8] is 39.3%; in [9] it was -21.9% (active); in assay [10], 28.8%; in assay [18] it was 9.95% (active); in [19] it was 63.6%; in [11], 36%. Besides, the growth in [12] is 1.11% (active); in assay [13], 53.6%; in assay [14], 4.39% (active); in assay [15] it was 1.96% (active); in [16] it was 77.7%; in assay [17] it was 15.4%.

For `NC(N)=Nc1ccc(Oc2cccc(Nc3ccc(Cl)c(C(F)(F)F)c3)c2)cc1`, the growth is 47.4% in assay [1]; 53.3% in assay [2]; 61.9% in [3]; 13.4% in [4]; 2.61% (active) in assay [5]; 49% in assay [6]. Also, the growth is 57.4% in assay [7]; 53% in [8]; -4.28% (active) in [9]; 47.8% in assay [10]; 5.61% (active) in assay [18]; 6.88% (active) in assay [11]. Moreover, the growth in assay [12] is 50%; in assay [13] it was 32.8%; in assay [14], 4.34% (active); in [15], 80.9%; in [16], 27.6%; in [17], 41.1%.
